# Publication PMC11062922 (Nature Chemical Biology, 2023)
# Where two headings read alike, the source gives them in different places.
# Experiments:
# Design in all cases: species or system human, MV4-11 + K-562 + COLO205 + SK-N-BE2 + OVCAR-8
# ACVR1B = settings: read-out: apparent Kd, n = 1
# CDC42 = settings: read-out: apparent Kd; compound concentrations:100 nM and 1000 nM (sheet 'Samples'); n = 1
# TGFBR1 = settings: read-out: apparent Kd, n = 1
# CSNK1D = settings: read-out: apparent Kd, n = 1
# MAPK14 = settings: read-out: apparent Kd, compound concentrations: 100 nM and 1000 nM (sheet 'Samples'), n = 1
# CIT = settings: read-out: apparent Kd; compound concentrations: 100 nM and 1000 nM (sheet 'Samples'), CATDS: 6.8145894715466407E-2; n = 1
# CSNK1A1 = settings: read-out: apparent Kd, n = 1
# CSNK1E = settings: read-out: apparent Kd, n = 1
# DJA1 = tested on: T1, DJA1; settings: read-out: apparent Kd; compound concentrations: 100 nM and 1000 nM (sheet 'Samples'), CATDS: 6.7999729986940594E-2; n = 1
# T1 construct: gene DNAJA1
# GAK = settings: read-out: apparent Kd, n = 1
# MAPK10 = settings: read-out: apparent Kd; compound concentrations: 100 nM and 1000 nM (sheet 'Samples'), CATDS: 7.0993589128773599E-2; n = 1
# MAPK9 = settings: read-out: apparent Kd; compound concentrations: 100 nM and 1000 nM (sheet 'Samples'), CATDS: 6.4345745846517005E-2; n = 1
# MAPKAPK2 = settings: read-out: apparent Kd, n = 1
# PKN3 = settings: read-out: apparent Kd; compound concentrations: 100 nM and 1000 nM (sheet 'Samples'), CATDS: 6.6861054791119798E-2; n = 1
# PRKCQ = settings: read-out: apparent Kd; compound concentrations: 100 nM and 1000 nM (sheet 'Samples'), CATDS: 6.9749841239759497E-2; n = 1
# NQO2 = settings: read-out: apparent Kd; compound concentrations:100 nM and 1000 nM (sheet 'Samples'); n = 1
# ACOX3 = settings: read-out: apparent Kd; compound concentrations: 100 nM and 1000 nM (sheet 'Samples'), CATDS: 0.63885197419414497; n = 1
# FECH = settings: read-out: apparent Kd; compound concentrations: 100 nM and 1000 nM (sheet 'Samples'), CATDS: 0.41072954272515799; n = 1
# ILK = settings: read-out: apparent Kd; compound concentrations:100 nM and 1000 nM (sheet 'Samples'); n = 1
# MAP2K1 = settings: read-out: apparent Kd; compound concentrations:100 nM and 1000 nM (sheet 'Samples'); n = 1
# MAP2K2 = settings: read-out: apparent Kd; compound concentrations:100 nM and 1000 nM (sheet 'Samples'); n = 1
# PIK3CA = settings: read-out: apparent Kd; compound concentrations:100 nM and 1000 nM (sheet 'Samples'); n = 1
# PIK3CD = settings: read-out: apparent Kd; compound concentrations:100 nM and 1000 nM (sheet 'Samples'); n = 1
# PRKD2 = settings: read-out: apparent Kd; compound concentrations:100 nM and 1000 nM (sheet 'Samples'); n = 1
# PRKD3 = settings: read-out: apparent Kd; compound concentrations:100 nM and 1000 nM (sheet 'Samples'); n = 1
# PSMC3 = settings: read-out: apparent Kd; compound concentrations:100 nM and 1000 nM (sheet 'Samples'); n = 1
# ACVR2B = settings: read-out: apparent Kd; compound concentrations:100 nM and 1000 nM (sheet 'Samples'); n = 1
# TGFBR2 = settings: read-out: apparent Kd; compound concentrations:100 nM and 1000 nM (sheet 'Samples'); n = 1
# TNIK = settings: read-out: apparent Kd; compound concentrations:100 nM and 1000 nM (sheet 'Samples'); n = 1
# [1] = compound concentrations:100 nM and 1000 nM (sheet 'Samples')
compound,measurement,setting,value
Cl.NC(=O)c1ccc(-c2nc(-c3ccccn3)c(-c3ccc4c(c3)OCO4)[nH]2)cc1 [SB-431542-A],potency estimated from few doses,ACVR1B; [1],1140 nM
same,potency estimated from few doses,CDC42,731 nM
same,potency estimated from few doses,TGFBR1; [1],946 nM
Nc1nccc(-c2c(-c3ccc(F)cc3)nn3cc(C(F)(F)F)ccc23)n1 [GW568326X],potency estimated from few doses,"ACVR1B; compound concentrations: 100 nM and 1000 nM (sheet 'Samples'), CATDS: 0.37925228743827699",526 nM
same,potency estimated from few doses,"CSNK1D; compound concentrations: 100 nM and 1000 nM (sheet 'Samples'), CATDS: 0.232202944333886",1310 nM
same,potency estimated from few doses,MAPK14; CATDS: 0.251383978494441,1100 nM
same,potency estimated from few doses,"TGFBR1; compound concentrations: 100 nM and 1000 nM (sheet 'Samples'), CATDS: 0.196901676551059",2000 nM
Fc1ccc(-c2nn3ccccc3c2-c2ccncc2)cc1 [GW434756X],potency estimated from few doses,"ACVR1B; compound concentrations: 100 nM and 1000 nM (sheet 'Samples'), CATDS: 6.8235886805588605E-2",1230 nM
same,potency estimated from few doses,CIT,1230 nM
same,potency estimated from few doses,"CSNK1A1; compound concentrations: 100 nM and 1000 nM (sheet 'Samples'), CATDS: 7.0903830983545899E-2",1120 nM
same,potency estimated from few doses,"CSNK1D; compound concentrations: 100 nM and 1000 nM (sheet 'Samples'), CATDS: 0.180022890791455",233 nM
same,potency estimated from few doses,"CSNK1E; compound concentrations: 100 nM and 1000 nM (sheet 'Samples'), CATDS: 9.3100036539018993E-2",644 nM
same,potency estimated from few doses,DJA1,1240 nM
same,potency estimated from few doses,"GAK; compound concentrations: 100 nM and 1000 nM (sheet 'Samples'), CATDS: 6.3982915513231806E-2",1440 nM
same,potency estimated from few doses,MAPK10,1120 nM
same,potency estimated from few doses,MAPK14; CATDS: 8.8352679979738905E-2,709 nM
same,potency estimated from few doses,MAPK9,1420 nM
same,potency estimated from few doses,"MAPKAPK2; compound concentrations: 100 nM and 1000 nM (sheet 'Samples'), CATDS: 0.114976727477382",449 nM
same,potency estimated from few doses,PKN3,1290 nM
same,potency estimated from few doses,PRKCQ,1160 nM
CN(C(=O)c1ccc(-c2cc(-c3c[nH]nc3-c3ccccn3)ccn2)cc1)C1CCOCC1 [GW810083X],potency estimated from few doses,ACVR1B; [1],788 nM
same,potency estimated from few doses,CDC42,1840 nM
same,potency estimated from few doses,CSNK1A1; [1],2390 nM
same,potency estimated from few doses,CSNK1D; [1],1940 nM
same,potency estimated from few doses,NQO2,1200 nM
same,potency estimated from few doses,TGFBR1; [1],198 nM
Cc1ccc(NC(=O)c2cccc(C#N)c2)cc1-c1ccc(C(=O)Nc2ccncc2)cc1 [GSK1398463A],potency estimated from few doses,ACOX3,513 nM
same,potency estimated from few doses,FECH,1300 nM
Cc1cc(Nc2nc(-c3cccc(C)n3)nc3ccccc23)ccn1 [GW872411X],potency estimated from few doses,ACVR1B; [1],471 nM
same,potency estimated from few doses,CSNK1D; [1],1530 nM
same,potency estimated from few doses,CSNK1E; [1],1700 nM
same,potency estimated from few doses,ILK,1610 nM
same,potency estimated from few doses,MAP2K1,2130 nM
same,potency estimated from few doses,MAP2K2,1690 nM
same,potency estimated from few doses,PIK3CA,247 nM
same,potency estimated from few doses,PIK3CD,155 nM
same,potency estimated from few doses,PRKD2,4.12 nM
same,potency estimated from few doses,PRKD3,6.25 nM
same,potency estimated from few doses,PSMC3,1810 nM
same,potency estimated from few doses,TGFBR1; [1],182 nM
c1ccc(-c2n[nH]cc2-c2ccnc3ccccc23)nc1 [GW271431X],potency estimated from few doses,ACVR1B; [1],18.8 nM
same,potency estimated from few doses,ACVR2B,555 nM
same,potency estimated from few doses,CSNK1A1; [1],628 nM
same,potency estimated from few doses,CSNK1D; [1],398 nM
same,potency estimated from few doses,CSNK1E; [1],712 nM
same,potency estimated from few doses,GAK; [1],465 nM
same,potency estimated from few doses,MAPKAPK2; [1],1680 nM
same,potency estimated from few doses,PRKD2,1430 nM
same,potency estimated from few doses,TGFBR1; [1],9.71 nM
same,potency estimated from few doses,TGFBR2,113 nM
same,potency estimated from few doses,TNIK,1380 nM
